In all, about 59,000 sequences were measured (the read-out: median about -0.00055, lowest 2% from about -2 on). The sample as a whole holds a higher share of the lowest values than the screen did.
Assay: Identification of proteins required for the processing of the EWS-FLI1 nascent transcript;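 also: robust z of luciferase light less the median z of siRNAs with the same seed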
Conditions: TC32 Ewing sarcoma NR0B1-luc vs CMV-luc (EWS-FLI1 target promoter against control promoter), 48 h; screened at 20 nM (by protocol)
Method in brief: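 Three siRNAs per gene, each in a separate well at 20 nM, were transfected into TC32 cells bearing either reporter construct. Luminescence was measured two days on, and per-gene comparison relied on seed-corrected Z values.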

Sequence	seed-corrected z-score
ACAGCACCUAGCAUGAUUG against HIGD1B	1.03
UUUGUCUCAAGAAUUAUCA against SPTSSA	0.0457
UGGAGUAAGAGCUAUACGC against CYTIP	-0.125
UACUUAACCGGGAAGCUAC against NUMB	-0.172
UCGUAGGCAAGGUAAGUAG against MUCL1	-0.0888
UGUUCCUUUAUUGUAGCCC against ALG13	0.155
UUUAAGCAACCGUCGUUGG against RPS23P8	-9.97
AAAGCUGCAACUGCCUCCC against C2orf48	-2.61
UCUCUUCAGAGCGUGCACC against ANKRD54	-0.161
AGUUUCUCAAUGUCUGGGC against PAGR1	-3.83
AGUGGGAUAAGGGCUCUGA against TMEM132A	-5.72
AUGAUGUUCACGAUGAUGG against SYT7	-2.72
UACCUCAUAGGAUAACACC against MPP4	0.19
UUCGCAAUGUUGGUUCACC against TEX15	-0.211
AAAUGUGCUCAAACUGUCU against ARL14	-0.125
UUUUUGAACAUGGUAACAG against RPL31P7	1.16
UACAUAGCAAACAUGACCG against ATL2	-0.859
UUCAAAAACCACGAUGUUG against CLDN8	0.491
AAAAGAACCUCCAACAAUC against COX16	-2
ACAUCUAUCACAUCUAAGG against ZC3H13	0.428
AUAAUCACACUGUCAACUG against ACAA2	-0.323
UUGUGAACUACUUCUAUCC against AKNA	0.00206
AUCCAUGUCAGCGUGAGUC against PSD2	-0.273

Sequence	seed-corrected z-score
UUGAAGACCAGGUAUUCCC against AGBL4	-0.596
UAACAUCGCACCAGUAAUC against L3MBTL4	-0.0952
AACUUUACCAGUCACACUC against SMNDC1	-2.31
UCACUAUCAAGUCUGGUAC against CSMD3	0.55
UUCAUGACAGUGACGAUGC against ITPR3	-0.0506
UAAUAUGAUGUCUUCAACC against GABRQ	0.559
UUUAGAACUGGUUAUUUUC against DEFB116	0.117
AUAUGACCUACUACCAUCC against LURAP1	0.3
AUCUGCAUAAACUCCACGC against SCGN	-2.24
UAGUUGUUCAGCGAGGUCC against CEP250	-0.0255
UCUUGCUCUAGUGUCCUGG against DNAJC17	-2.46
UUUGAUGCCGUCAUCAUCC against TMEM106C	0.22
UACUCGAAGAUCAUCUUGG against MYO6	-0.142
UCUGCUACUCCAUUGAUCU against TRMT12	-1.63
UUCAGCAUUACUCUCUGCG against RPL17P39	-2.51
CUUCAUAGUGGUGUCCACG against MUC3B	-0.292
UUUGCGACAAAACAGUUUG against DEPTOR	0.125
UUCUGUCCCAUAAAUAGAG against TMEM207	-0.0552
UGAUCAUCAGCGGUGAGGC against HMGB3P19	-1.07
UAACUUGAUAACAGGUGCC against OR10T2	-5.77
AAUGCGACGAGACAAGAUG against WASF2	0.812
UACGCUUGAAGUACCGAUG against SLC7A1	-2.19
UUCUCGAUGCUUGUGGUUU against DMBX1	-0.553

Sequence	seed-corrected z-score
UCUGCGGAAACUUUGGUGG against CDH11	-0.023
UGAUGAGCGACUCUCCUGG against C9orf142	-0.422
AUUGGAGAGAGGUUCAUUC against YWHAH	-0.058
AUUUGGGACACUCAAAGGG against ZBTB48	-0.672
UCUCCUCCUCGAAAAGUGC against SLC12A7	0.16
UUGGGUUGGAAGUCCACUG against SF3A1	-2.15
AUAUCUAUAAUACCCUCCG against APIP	0.416
AUAGUAAAACCAAUUACCC against OR2J2	-2.15
UAUGAUGGAGGCGUAGUUC against MYCL	0.678
AUAUUUCAUAUAGGCGAUG against PLA2G10	-0.215
UACAGGUAGGAGUUGUCCU against PRKACG	0.0436
UCUUUUUGUAGGUCUCUGC against RCN3	-3.02
UAGUCGAUUAAACAGAGCC against RBPJ	0.0342
UAUUGUUCUUGUCCUUUUG against TERF1	-0.319
AAACUUCUUGGGUUUCUAC against ZBTB8OSP1	0.246
AUGAGUACAGACAAGGUCC against DRD1	-0.626
UCAGGUUCUUCCGUAGCUG against PHF21A	-0.312
UUCAAUGCAAGCAAGCUUG against OR4L1	0.45
UACGUUAGGACGGCUCAGG against RLTPR	-1.06
AAAGUCACGUUUUCCGCGC against RGS14	0.981
UUUCCCAUCCUUAAAGAGC against PTGS1	-0.201
